# “And” between values parts separate entries of the source, which are not always exact repeats. Equal values may be shown once. The source made the active and inactive calls.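 The calls were made as follows, unless noted: active = compounds whose cell count with miR-34 switched on is under 0.7 times the count with it off; inactive = the rest.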
# Legend:
# [1] = liver-stage malaria parasite growth inhibition, primary screen, cell-based, HepG2, luciferase luminescence, HepG2 viability (AID 624349; in the data active = parasite load remaining mostly below about 12%, no sharp cut-off; inactive = mostly above about 10%;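 also: 100% = mean of DMSO negative control wells on the same plate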); details: P. berghei liver stage in HepG2, luciferase luminescence, concentration not given here; parasite load remaining: stronger effect = lower value; viability: measured here: HepG2 viability without parasites
# [2] = stimulators of nuclear beta-catenin in C2C12, primary screen, imaging, WNT3A-conditioned medium, mouse C2C12, NPC library (AID 1117326; in the data active = nuclear beta-catenin stimulation mostly above about 4.2%, no sharp cut-off; inactive = mostly below about 10%); details: stronger effect = higher value
# [3] = stimulators of insulin release from INS-1E, primary screen, cell-based, 5 mM glucose, NPC library (AID 1117329;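 active = compound raises insulin release from rat beta cells at 5 mM glucose, no numeric limit stated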); details: rat INS-1E insulin secretion, at 10 µM, stronger effect = higher value
# [4] = growth inhibition of GSK3B-pretreated HCT116 cells – cell-based, CellTiter-Glo, 0.2 to 20 µM (AID 1117336;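 active = compounds lowering colon cancer cell viability after pretreatment blocking the GSK3B kinase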); details: HCT116 viability after GSK3B inhibitor, at 20 µM, stronger effect = higher value
# [5] = inhibition of endothelial tube formation, primary screen, imaging, VEGF stimulated, CD31 staining, tube area, NPC library (AID 1117340;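 active = compound that reduces growth-factor-driven endothelial tube area in a mixed cell culture, no cutoff stated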); details: VEGF-stimulated ADSC/ECFC co-culture, at 10 µM, stronger effect = higher value
# [6] = glucagon-like peptide 1 release enhancers, primary assay, NCI-H716 cell line, NPC library (AID 1117341;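 active = compound raises GLP1 secretion from the human gut endocrine cells, with no numeric limit stated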); details: NCI-H716 cells, at 10 µM, stronger effect = higher value
# [7] = HCT116 colon cancer cell growth inhibition, primary screen, CellTiter-Glo luminescence, NPC library (AID 1117342;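 active = compounds that lower survival of HCT116 colon cancer cells in the luminescence readout, no numeric limit stated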); details: at 20 µM (top of the series)
# [8] = CellTiter-Glo luminescent readout of SW480 viability loss, NPC library primary (AID 1117343;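 active = compounds that lower viability of the colon cancer cells in the luminescence readout, with no numeric limit stated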); details: CellTiter-Glo luminescence; at 20 µM (top of the series)
# [9] = decreased DLD-1 cellular survival, CellTiter-Glo luminescent readout, NPC compound collection, primary HTS (AID 1117346;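 active = compounds that lower survival of DLD-1 colon cancer cells in the luminescence readout, no cutoff given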); details: DLD-1 viability, CellTiter-Glo luminescence; at 20 µM (top of the series)
# [10] = differential killing of epithelial or mesenchymal cells, primary screen, imaging, PC-3E GFP, TEM4-18 mCherry, co-culture (AID 1345086;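 active = compounds killing one labelled cell type while sparing the other, by normalised counts and ratio limits, not self-fluorescent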;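 as to all read-outs here: cells exposed to compound for 72 h before imaging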;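 as to red/green cell ratio (normalised): normalised mesenchymal count divided by normalised epithelial count so high means epithelial killing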); details: imaging cell counts, at 1 µM; for red/green cell ratio (normalised): actives lie on both sides
# [11] = sensitizers of A549 cells to miR-34 induction, primary screen, imaging, A549 dox-inducible miR-34, nuclei and caspase counts (AID 1347080); details: A549 miR-34 inducible, Hoechst nuclei count, 48 h
# [12] = survival rescue of mitochondrial mutant cells in low glucose, primary screen, MELAS cybrids, Rieske KO mouse fibroblasts, CellTiter-Glo (AID 1508586;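 active = mean z-score across replicates of 1.96 or higher in either the MELAS or the Rieske mutant cell line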;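 also: z relative to plate mean and SD of compound and empty wells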)
# [13] = target: NAD(+) hydrolase SARM1 (Homo sapiens) (UniProt Q6SZW1); assay: SARM1 TIR NADase inhibitors, cell lysate, NAD-Glo luminescence (AID 1508614;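 active = compound whose remaining NAD level is above about 45 nM, limit read from the data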;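 also: higher remaining NAD means stronger inhibition of SARM1 NADase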); details: SAM-TIR HEK293T lysate NADase, at 1 µM, stronger effect = higher value
# [14] = viability rescue of complex I mutant cybrids, primary screen, cell-based, galactose medium, ATP luminescence (AID 1645843;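 active = z-score of at least 1.8 in each of two replicates, scored against plate mean and spread of sample wells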;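 also: positive z means more ATP and so rescue of galactose-driven cybrid death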); details: complex I mutant cybrid cells, 72 h, stronger effect = higher value
# [15] = hESC survival regulators, cell-based (AID 493140; call rule not given here;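 also: cells exposed to compounds for four days before counting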); details: human embryonic stem cell survival screen; stronger effect = higher value
# [16] = tested on: Aerobactin synthetase IucA (Klebsiella pneumoniae hvKP1); assay: Biochemical IucA enzyme inhibition primary screen of the Spectrum library (AID 1346200; call rule not given here;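 also: 100% = wells without compound and 0% = wells lacking enzyme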); details: malachite green pyrophosphate, A620, at 8 µM, stronger effect = lower value
# [17] = target: Mitogen-activated protein kinase 7 (Homo sapiens) (UniProt Q13164); assay: ERK5 transactivation activators in reporter cells, primary screen, cell-based, HTS (AID 1508626;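 active = luciferase signal above three times the same-plate solvent-only control wells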;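 also: luciferase driven by Gal4-ERK5 fusion binding five Gal4 sites before minimal TATA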); details: HeLa Gal4-ERK5 transactivation, 18 h, at 5 µM, stronger effect = higher value
# [18] = tested on: Aerobactin synthetase IucA (Klebsiella pneumoniae, hypervirulent); assay: IucA enzyme inhibition, biochemical, LOPAC library, absorbance readout (AID 1346212; call rule not given here;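 also: 100% = no compound wells and 0% = no enzyme wells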); details: IucA enzyme assay, absorbance (OD) readout; stronger effect = lower value; concentration not given here
# [19] = measured here: epithelial PC-3E GFP cell survival
# [20] = measured here: mesenchymal TEM4-18 mCherry cell survival
# [21] = measured here: relative caspase fold change +Dox/-Dox
# [22] = measured here: total cells with miR-34 induction, stronger effect = lower value
# [23] = measured here: total cells without miR-34 induction
# [24] = MELAS cybrid survival, CellTiter-Glo 48 h, stronger effect = higher value
# [25] = Rieske KO mouse fibroblast survival, CellTiter-Glo 72 h
# Sequence of NAD(+) hydrolase SARM1 (Homo sapiens) (Q6SZW1 whole entry, looked up): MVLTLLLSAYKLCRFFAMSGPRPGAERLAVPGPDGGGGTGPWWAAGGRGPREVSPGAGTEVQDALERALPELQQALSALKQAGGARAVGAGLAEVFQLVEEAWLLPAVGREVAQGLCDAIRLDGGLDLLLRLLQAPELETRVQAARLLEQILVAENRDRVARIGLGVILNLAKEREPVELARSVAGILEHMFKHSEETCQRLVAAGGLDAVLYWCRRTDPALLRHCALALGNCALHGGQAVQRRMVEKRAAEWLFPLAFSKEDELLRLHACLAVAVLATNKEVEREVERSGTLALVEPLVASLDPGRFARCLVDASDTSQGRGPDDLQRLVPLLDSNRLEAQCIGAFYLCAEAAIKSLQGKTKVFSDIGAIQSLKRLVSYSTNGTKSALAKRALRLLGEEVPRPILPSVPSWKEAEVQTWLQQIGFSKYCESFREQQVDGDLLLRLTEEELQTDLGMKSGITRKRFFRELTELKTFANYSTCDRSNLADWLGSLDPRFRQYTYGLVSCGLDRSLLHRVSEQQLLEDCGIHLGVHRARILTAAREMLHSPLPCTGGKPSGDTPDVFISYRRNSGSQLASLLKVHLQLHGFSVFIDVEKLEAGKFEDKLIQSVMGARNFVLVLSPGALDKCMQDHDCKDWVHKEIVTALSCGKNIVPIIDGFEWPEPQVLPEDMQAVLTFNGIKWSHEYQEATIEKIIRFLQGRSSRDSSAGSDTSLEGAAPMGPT
# Sequence of Mitogen-activated protein kinase 7 (Homo sapiens) (Q13164 whole entry, looked up, the tested form may be a part): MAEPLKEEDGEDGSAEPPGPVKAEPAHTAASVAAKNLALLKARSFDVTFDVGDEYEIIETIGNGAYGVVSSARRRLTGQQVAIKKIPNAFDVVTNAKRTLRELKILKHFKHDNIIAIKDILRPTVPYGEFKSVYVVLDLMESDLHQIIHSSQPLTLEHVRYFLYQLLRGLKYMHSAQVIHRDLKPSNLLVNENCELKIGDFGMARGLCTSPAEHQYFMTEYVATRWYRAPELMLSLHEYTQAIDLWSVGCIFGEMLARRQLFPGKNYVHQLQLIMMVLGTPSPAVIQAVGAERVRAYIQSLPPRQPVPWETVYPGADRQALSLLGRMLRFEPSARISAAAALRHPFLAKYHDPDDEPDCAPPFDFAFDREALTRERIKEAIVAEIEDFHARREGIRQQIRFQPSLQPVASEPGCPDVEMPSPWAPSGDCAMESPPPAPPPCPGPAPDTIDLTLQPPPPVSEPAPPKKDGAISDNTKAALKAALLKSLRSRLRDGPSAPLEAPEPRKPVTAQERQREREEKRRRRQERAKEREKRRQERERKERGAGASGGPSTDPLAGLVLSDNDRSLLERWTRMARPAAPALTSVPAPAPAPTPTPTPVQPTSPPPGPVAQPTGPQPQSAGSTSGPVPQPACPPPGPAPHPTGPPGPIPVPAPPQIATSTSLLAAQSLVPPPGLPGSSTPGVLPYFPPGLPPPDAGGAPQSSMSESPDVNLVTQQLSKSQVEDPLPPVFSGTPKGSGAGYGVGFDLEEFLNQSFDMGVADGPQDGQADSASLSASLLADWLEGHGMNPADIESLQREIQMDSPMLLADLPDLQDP
smiles,measurement,setting,value
c1ccc2c(c1)Nc1ccccc1S2,parasite load remaining,[1],39.8% (inactive)
same,viability,[1],65.3%
same,nuclear beta-catenin stimulation,[2]; at 10 µM,-1.5% (inactive)
same,nuclear beta-catenin stimulation,"[2]; stimulation, at 2 µM",-0.5%
same,insulin secretion stimulation,[3],1% (inactive)
same,viability decrease,[4],77.7% (active)
same,tube area decrease,[5],-18.6% (inactive)
same,GLP1 secretion stimulation,[6],-2.4% (inactive)
same,inhibition of viability,[7],48.1% (inactive)
same,viability decrease (inhibition),[8],60% (active)
same,viability decrease (inhibition),[9],38% (active)
same,red/green cell ratio (normalised),[10],0.84 (inactive)
same,normalised cell number,[10]; [19],0.93
same,normalised cell number,[10]; [20],0.78
same,fold change,[11]; stronger effect = lower value,0.885 (inactive) and 0.762 (inactive)
same,fold change,[11]; [21],1.16 and 2.24
same,cell count,[11]; [22],8220 and 7990
same,cell count,[11]; [23],9300 and 10500
same,z-score,[12]; [24],-0.376 (inactive) and 0.48 (inactive)
same,z-score,[12]; [25],-0.33 and 0.378
same,remaining NAD,[13],10 nM (inactive)
same,z-score,[14],-0.355 (inactive)
CC1(C)C(C=C(Cl)Cl)C1C(=O)OC(C#N)c1cccc(Oc2ccccc2)c1 (configuration not stated),survival,[15],64.8 (inactive)
same,nuclear beta-catenin stimulation,[2]; at 10 µM,0.7% (inactive)
same,nuclear beta-catenin stimulation,"[2]; stimulation, at 2 µM",-1%
same,insulin secretion stimulation,[3],8.1% (inactive)
same,viability decrease,[4],1.2% (inactive)
same,tube area decrease,[5],-7.9% (inactive)
same,GLP1 secretion stimulation,[6],4.4% (inactive)
same,inhibition of viability,[7],40.5% (inactive)
same,viability decrease (inhibition),[8],27.7% (inactive)
same,viability decrease (inhibition),[9],23.2% (active)
same,red/green cell ratio (normalised),[10],0.82 (inactive)
same,normalised cell number,[10]; [19],1.16
same,normalised cell number,[10]; [20],0.96
same,fold change,[11]; stronger effect = lower value,0.936 (inactive) and 0.968 (inactive)
same,fold change,[11]; [21],1.17 and 1.27
same,cell count,[11]; [22],7700 and 5600
same,cell count,[11]; [23],8230 and 5790
same,remaining NAD,[13],10 nM (inactive)
NC1=NC(=O)C(c2ccccc2)O1 (configuration not stated),parasite load remaining,[1],109% (inactive)
same,viability,[1],79.6%
same,nuclear beta-catenin stimulation,[2]; at 10 µM,1% (inactive)
same,nuclear beta-catenin stimulation,"[2]; stimulation, at 2 µM",0.5%
same,insulin secretion stimulation,[3],-0.9% (inactive)
same,viability decrease,[4],-2.4% (inactive)
same,tube area decrease,[5],1.1% (inactive)
same,GLP1 secretion stimulation,[6],3.5% (inactive)
same,inhibition of viability,[7],-21.1% (inactive)
same,viability decrease (inhibition),[8],36.7% (inactive)
same,viability decrease (inhibition),[9],-5.1% (inactive)
same,fold change,[11]; stronger effect = lower value,0.967 (inactive)
same,fold change,[11]; [21],2.22
same,cell count,[11]; [22],9620
same,cell count,[11]; [23],9950
same,z-score,[14],0.395 (inactive)
CN1C(=O)CN=C(c2ccccc2)c2cc([N+](=O)[O-])ccc21,parasite load remaining,[1],83.1% (inactive)
same,viability,[1],68.8%
same,nuclear beta-catenin stimulation,[2]; at 10 µM,0.5% (inactive)
same,nuclear beta-catenin stimulation,"[2]; stimulation, at 2 µM",0.9%
same,insulin secretion stimulation,[3],-0.2% (inactive)
same,viability decrease,[4],-4.25% (inactive)
same,tube area decrease,[5],-18.8% (inactive)
same,GLP1 secretion stimulation,[6],3.3% (inactive)
same,inhibition of viability,[7],-16.9% (inactive)
same,viability decrease (inhibition),[8],18.1% (inactive)
same,viability decrease (inhibition),[9],1.05% (inactive)
same,fold change,[11]; stronger effect = lower value,0.947 (inactive)
same,fold change,[11]; [21],1.19
same,cell count,[11]; [22],9100
same,cell count,[11]; [23],9610
same,z-score,[14],0.65 (inactive)
O=C1C2CC=CCC2C(=O)N1SC(Cl)(Cl)Cl (configuration not stated),nuclear beta-catenin stimulation,[2]; at 10 µM,14.9% (active)
same,nuclear beta-catenin stimulation,"[2]; stimulation, at 2 µM",44.5%
same,insulin secretion stimulation,[3],0.6% (inactive)
same,viability decrease,[4],98.9% (active)
same,tube area decrease,[5],108% (active)
same,GLP1 secretion stimulation,[6],0.3% (inactive)
same,inhibition of viability,[7],99.3% (active)
same,viability decrease (inhibition),[8],102% (active)
same,viability decrease (inhibition),[9],102% (active)
same,red/green cell ratio (normalised),"[10]; counts scaled to control wells, 1 = unselective",1.09 (inactive)
same,normalised cell number,[10]; [19],1.03
same,normalised cell number,[10]; [20],1.13
N#Cc1nn(-c2c(Cl)cc(C(F)(F)F)cc2Cl)c(N)c1S(=O)C(F)(F)F (configuration not stated),parasite load remaining,[1],148% (inactive) and 35.4% (inactive)
same,viability,[1],82.8% and 121%
same,nuclear beta-catenin stimulation,[2]; at 10 µM,6.4% (inactive)
same,nuclear beta-catenin stimulation,"[2]; stimulation, at 2 µM",2.1%
same,insulin secretion stimulation,[3],0.5% (inactive)
same,viability decrease,[4],-53.1% (inactive)
same,tube area decrease,[5],9.4% (inactive)
same,GLP1 secretion stimulation,[6],-1.4% (inactive)
same,inhibition of viability,[7],17.3% (inactive)
same,viability decrease (inhibition),[8],42.7% (inactive)
same,viability decrease (inhibition),[9],6.4% (inactive)
same,red/green cell ratio (normalised),[10],0.9 (inactive)
same,normalised cell number,[10]; [19],1
same,normalised cell number,[10]; [20],0.9
same,activity remaining,[16],115% (inactive)
same,fold change,[11]; stronger effect = lower value,0.962 (inactive) and 0.928 (inactive)
same,fold change,[11]; [21],1.07 and 3.63
same,cell count,[11]; [22],4080 and 11800
same,cell count,[11]; [23],4240 and 12700
same,remaining NAD,[13],10 nM (inactive)
same,luciferase signal,[17],40 AU (inactive)
O=C(O)C(Cl)Cl,parasite load remaining,[1],106% (inactive)
same,viability,[1],113%
same,nuclear beta-catenin stimulation,[2]; at 10 µM,1.9% (inactive)
same,nuclear beta-catenin stimulation,"[2]; stimulation, at 2 µM",0%
same,insulin secretion stimulation,[3],-1.6% (inactive)
same,viability decrease,[4],-4.8% (inactive)
same,tube area decrease,[5],-7.2% (inactive)
same,GLP1 secretion stimulation,[6],-2% (inactive)
same,inhibition of viability,[7],-9.3% (inactive)
same,viability decrease (inhibition),[8],38.4% (inactive)
same,viability decrease (inhibition),[9],8.5% (inactive)
same,fold change,[11]; stronger effect = lower value,1.04 (inactive)
same,fold change,"[11]; stronger effect = lower value, cell number ratio, induced over uninduced",0.958 (inactive)
same,fold change,[11]; [21],1.82 and 1.65
same,cell count,[11]; [22],10400 and 8960
same,cell count,[11]; [23],10100 and 9360
same,z-score,[14],0.605 (inactive) and 0.045 (inactive)
COc1ccc(C(=O)N2CCCC2=O)cc1,parasite load remaining,[1],27.9% (inactive) and 46.2% (inactive)
same,viability,[1],90.5% and 108%
same,nuclear beta-catenin stimulation,[2]; at 10 µM,0.6% (inactive)
same,nuclear beta-catenin stimulation,"[2]; stimulation, at 2 µM",1.5%
same,insulin secretion stimulation,[3],-0.2% (inactive)
same,viability decrease,[4],-7.2% (inactive)
same,tube area decrease,[5],-6.9% (inactive)
same,GLP1 secretion stimulation,[6],-1% (inactive)
same,inhibition of viability,[7],-1% (inactive)
same,viability decrease (inhibition),[8],8.2% (inactive)
same,viability decrease (inhibition),[9],2.2% (inactive)
same,red/green cell ratio (normalised),[10],1.03 (inactive)
same,normalised cell number,[10]; [19],1.3
same,normalised cell number,[10]; [20],1.35
same,activity remaining,[16],112% (inactive)
same,remaining activity,[18],122% (inactive)
same,z-score,[12]; [24],0.14 (inactive) and 0.301 (inactive) and -1.05 (inactive)
same,z-score,[12]; [25],1 and 0.247 and -0.762
same,remaining NAD,[13],10 nM (inactive)
same,luciferase signal,[17],60 AU (inactive)
same,z-score,[14],0.545 (inactive) and 0.9 (inactive) and 0.65 (inactive)
CN[C@@H]1C[C@@H](c2ccc(Cl)c(Cl)c2)c2ccccc21,parasite load remaining,[1],4.35% (inactive)
same,viability,[1],29.3%
same,nuclear beta-catenin stimulation,[2]; at 10 µM,63.1% (active)
same,nuclear beta-catenin stimulation,"[2]; stimulation, at 2 µM",1.4%
same,insulin secretion stimulation,[3],6.2% (inactive)
same,viability decrease,[4],99.9% (active)
same,tube area decrease,[5],108% (active)
same,GLP1 secretion stimulation,[6],-0.3% (inactive)
same,inhibition of viability,[7],100% (active)
same,viability decrease (inhibition),[8],103% (active)
same,viability decrease (inhibition),[9],102% (active)
same,remaining activity,[18],107% (inactive)
same,fold change,[11]; stronger effect = lower value,0.889 (inactive) and 0.782 (inactive)
same,fold change,[11]; [21],0.588 and 1.76
same,cell count,[11]; [22],306 and 538
same,cell count,[11]; [23],344 and 689
same,z-score,[12]; [24],-1.52 (inactive)
same,z-score,[12]; [25],-1.03
same,z-score,[14],-1.29 (inactive) and -0.78 (inactive)

# Source: PubChem BioAssay
